Source: PubChem BioAssay (Tox21)
Inconclusive results are not listed. Activity calls are given as the source filed them. Unless noted, calls come from the whole dose curve; as a rule, active = well fitted curve in the direction sought with a large enough effect in the repeat runs; inconclusive = weak or mixed curves; inactive = no such curve, though single readings can be large; an effect the other way counts as inactive or inconclusive.

Columns and labels:
[1] = qHTS assay to identify small molecule agonists of the peroxisome proliferator-activated receptor delta (PPARd) signaling pathway - cell viability counter screen (AID 743211); note: nearly all actives have a fitted effect of over 55% in size; note: potency is the fitted concentration of half-maximal effect
Procedure, shortened: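 Following 5 h plating at 37 C and 5% CO2, PPARd UAS-bla HEK293H cells took up test compounds for 17 h. Viability was quantified by luminescence 30 min after CellTiter-Glo addition at room temperature.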

[2] = qHTS assay to identify small molecule agonists of the farnesoid-X-receptor (FXR) signaling pathway - cell viability counter screen (AID 743218); note: nearly all actives have a fitted effect of over 45% in size; note: potency is the fitted concentration of half-maximal effect
Procedure, shortened: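 In GeneBLAzer FXR-UAS-bla HEK 293T cells, compounds act for 16 h at 37 C. Cell viability is then scored in the reporter wells by CellTiter-Glo, 30 min at RT, luminescence.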

[3] = qHTS assay to identify small molecule antagonists of the farnesoid-X-receptor (FXR) signaling pathway - cell viability counter screen (AID 743221; active = well fitted cell-killing curve with a large enough effect in the repeat runs, not every such curve was filed as active; note: nearly all actives have a fitted effect of over 50% in size; note: potency is the fitted concentration of half-maximal effect)
Procedure, shortened: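 Compound effects on cell number were measured as CellTiter-Glo luminescence in HEK 293T cells expressing FXR-UAS-bla, after 16 h at 37 C with 50 uM CDCA (final).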

[4] = qHTS assay to identify small molecule agonists of the vitamin D receptor (VDR) signaling pathway - cell viability counter screen (AID 743224); note: nearly all actives have a fitted effect of over 50% in size; note: potency is the fitted concentration of half-maximal effect
Procedure, shortened: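 VDR-bla cell line, quantitative HTS format; 16 h compound incubation (37C, 5% CO2); ATP-based CellTiter-Glo luminescence measured in the reporter assay wells.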

[5] = qHTS assay to identify small molecule agonists of the NFkB signaling pathway (AID 1159509; active = well fitted curve in the direction sought with a large enough effect in the signal ratio in the repeat runs, not every such curve was filed as active; the % refers to the signal ratio; note: series mostly up to about 61 µM; % is set by controls: 0 for no effect and ±100 for the full control effect)
Procedure, shortened: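 NFkB-bla ME-180 cells carry a beta-lactamase reporter under an NF-kB response element. They were plated overnight, then exposed to compounds for 5 h at 37 C. Read-out is LiveBLAzer FRET after 1.5 hr at room temperature (405 nm excitation; 460/530 nm emission).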

[6] = qHTS assay to identify small molecule agonists of the NFkB signaling pathway - cell viability counter screen (AID 1159515; calls by dose curve; note: series mostly up to about 61 µM; % is set by controls: 0 for no effect and ±100 for the full control effect; nearly all actives have a fitted effect of over 55% in size)
Procedure, shortened: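 Viability in NFkB-bla ME-180 cells was measured by CellTiter-Glo luminescence, 30 min room temperature, in wells already treated 5 hr with compounds and read for reporter FRET.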

[7] = qHTS assay to identify small molecule antagonists of the retinoid-related orphan receptor gamma (ROR-gamma) signaling pathway - cell viability counter screen (AID 1159520); note: nearly all actives have a fitted effect of over 50% in size; note: potency is the fitted concentration of half-maximal effect
Procedure, shortened: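 Tet-on ROR gamma CHO cells (1,000/well) were plated 4 hr, given compounds in DMSO for 2 hr at 37 C, then induced with 1 uM final doxycycline for 16 hr. Viability was read as ATP by CellTiter-Glo luminescence after 30 min.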

[8] = biological target: Nuclear receptor ROR-gamma (Homo sapiens) (UniProt P51449); assay: qHTS assay to identify small molecule antagonists of the retinoid-related orphan receptor gamma (ROR-gamma) signaling pathway (AID 1159521; note: nearly all actives have a fitted effect of over 50% in size; note: potency is the fitted concentration of half-maximal effect)
Procedure, shortened: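 Screening format: cell-based luciferase reporter in CHO cells with doxycycline-inducible RORγ. Compound pre-exposure lasts 2 h, doxycycline is 1 uM final, induction runs 16 h at 37 C, and ONE-Glo luminescence is read.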

[9] = qHTS assay to identify small molecule agonists of the AP-1 signaling pathway - cell viability counter screen (AID 1159525; calls by dose curve; note: nearly all actives have a fitted effect of over 55% in size)
Procedure, shortened: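 ME-180 AP-1-bla, 2500 cells/well, Opti-MEM + 0.5% dialyzed FBS; overnight 37 °C; cpd 15-pt titration, 5 h 37 °C; CellTiter-Glo 30 min RT; luminescence read; normalised to TOAB and DMSO controls.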

[10] = qHTS assay to identify small molecule agonists of the AP-1 signaling pathway (AID 1159526; calls by dose curve; note: potency is the fitted concentration of half-maximal effect)
[11] = biological target: Peroxisome proliferator-activated receptor delta (Homo sapiens) (UniProt Q03181); assay: qHTS assay to identify small molecule agonists of the peroxisome proliferator-activated receptor delta (PPARd) signaling pathway (AID 743212; calls by dose curve; note: % is set by controls: 0 for no effect and ±100 for the full control effect)
Peroxisome proliferator-activated receptor delta (Homo sapiens), sequence (Q03181 whole entry, looked up): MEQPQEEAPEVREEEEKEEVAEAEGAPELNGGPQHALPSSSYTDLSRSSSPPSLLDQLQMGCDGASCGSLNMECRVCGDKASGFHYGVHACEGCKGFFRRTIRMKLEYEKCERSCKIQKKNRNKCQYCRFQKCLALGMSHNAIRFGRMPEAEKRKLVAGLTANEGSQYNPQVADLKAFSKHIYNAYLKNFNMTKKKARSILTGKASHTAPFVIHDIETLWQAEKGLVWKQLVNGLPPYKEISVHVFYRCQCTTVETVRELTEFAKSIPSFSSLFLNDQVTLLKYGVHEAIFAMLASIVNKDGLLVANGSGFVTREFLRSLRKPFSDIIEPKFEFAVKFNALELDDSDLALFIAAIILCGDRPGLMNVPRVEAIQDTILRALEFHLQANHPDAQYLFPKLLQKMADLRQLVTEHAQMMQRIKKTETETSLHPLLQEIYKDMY
Procedure, shortened: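 A PPARd-bla HEK293H line with beta-lactamase under an Upstream Activator Sequence is treated with compounds at 37 C. Substrate loading for 2 h at room temperature precedes the fluorescence measurement.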

[12] = biological target: Bile acid receptor (Homo sapiens) (UniProt Q96RI1); assay: qHTS assay to identify small molecule agonists of the farnesoid-X-receptor (FXR) signaling pathway (AID 743220; active = well fitted activation curve with a large enough effect in the signal ratio in the repeat runs, not every such curve was filed as active; the % refers to the signal ratio; note: % is set by controls: 0 for no effect and ±100 for the full control effect)
Bile acid receptor (Homo sapiens), sequence (Q96RI1 whole entry, looked up): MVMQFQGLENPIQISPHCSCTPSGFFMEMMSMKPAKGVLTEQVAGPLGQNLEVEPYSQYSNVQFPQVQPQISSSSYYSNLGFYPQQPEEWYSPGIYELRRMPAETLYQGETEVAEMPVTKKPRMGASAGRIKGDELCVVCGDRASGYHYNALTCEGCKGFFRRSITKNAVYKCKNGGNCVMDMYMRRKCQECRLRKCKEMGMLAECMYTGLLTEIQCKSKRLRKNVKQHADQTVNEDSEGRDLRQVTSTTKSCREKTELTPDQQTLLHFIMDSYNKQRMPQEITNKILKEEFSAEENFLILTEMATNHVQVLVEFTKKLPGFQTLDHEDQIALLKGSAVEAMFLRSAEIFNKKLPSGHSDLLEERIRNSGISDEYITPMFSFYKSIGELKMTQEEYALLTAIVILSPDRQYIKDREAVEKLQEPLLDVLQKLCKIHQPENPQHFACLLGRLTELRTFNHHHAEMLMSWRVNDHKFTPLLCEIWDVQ
Procedure, shortened: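 Beta-lactamase reporter under UAS control in GeneBLAzer FXR HEK 293T cells (5000/well) measured with LiveBLAzer FRET substrate after 2 h at room temperature. Compound exposure lasted 16 h at 37C.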

[13] = biological target: Vitamin D3 receptor (Homo sapiens) (UniProt P11473); assay: qHTS assay to identify small molecule agonists of the vitamin D receptor (VDR) signaling pathway (AID 743222; calls by dose curve; note: % is set by controls: 0 for no effect and ±100 for the full control effect)
Vitamin D3 receptor (Homo sapiens), sequence (P11473 whole entry, looked up): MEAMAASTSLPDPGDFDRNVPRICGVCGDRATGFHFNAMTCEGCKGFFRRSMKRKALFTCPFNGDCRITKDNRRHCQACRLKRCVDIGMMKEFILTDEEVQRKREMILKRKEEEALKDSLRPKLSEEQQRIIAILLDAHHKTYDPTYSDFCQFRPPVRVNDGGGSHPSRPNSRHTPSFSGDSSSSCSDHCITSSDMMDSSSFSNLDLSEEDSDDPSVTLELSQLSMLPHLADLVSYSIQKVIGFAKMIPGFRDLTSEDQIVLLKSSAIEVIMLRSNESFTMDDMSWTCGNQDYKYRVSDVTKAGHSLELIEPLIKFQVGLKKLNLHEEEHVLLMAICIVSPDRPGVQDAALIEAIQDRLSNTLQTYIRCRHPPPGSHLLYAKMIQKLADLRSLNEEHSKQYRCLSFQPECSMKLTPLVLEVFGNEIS
Procedure, shortened: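 Agonist activity measured in VDR-bla reporter cells. Exposure 16 h, 37C, 5% CO2; detection by B/G FRET substrate, 2 h RT.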

[14] = qHTS assay to identify small molecule antagonists of the vitamin D receptor (VDR) signaling pathway - cell viability counter screen (AID 743225)
Procedure, shortened: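 In this counter screen, VDR-bla HEK 293T cells receive test compound plus 3 nM final calcitriol for 16 h at 37C. Room-temperature steps of 2 h with the beta-lactamase substrate, then 30 min with CellTiter-Glo, precede the luminescence read.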

[15] = qHTS assay to identify small molecule agonists of the endoplasmic reticulum stress response signaling pathway - cell viability counter screen (AID 1159517; calls by dose curve)
Procedure, shortened: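 CellTiter-Glo was added to wells already read for beta-lactamase FRET, and luminescence was recorded 30 min later. Cells: ESRE-bla HeLa, 1,500 per well, compound exposure 5 hr at 37 C.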

[16] = qHTS assay to identify small molecule antagonists of the peroxisome proliferator-activated receptor delta (PPARd) signaling pathway - cell viability counter screen (AID 743213); note: nearly all actives have a fitted effect of over 50% in size; note: potency is the fitted concentration of half-maximal effect
Procedure, shortened: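 Cytotoxicity counter screen: CellTiter-Glo luminescence read 30 min after addition, in the same wells as the reporter assay. There, PPARd UAS-bla HEK293H cells (3000/well) were treated 17 h at 37 C with compound and 300 nM L165041.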

[17] = biological target: Vitamin D3 receptor (Homo sapiens) (UniProt P11473); assay: qHTS assay to identify small molecule antagonists of the vitamin D receptor (VDR) signaling pathway (AID 743223; active = well fitted inhibition curve with a large enough effect in the signal ratio in the repeat runs, not every such curve was filed as active; the % refers to the signal ratio; note: % is set by controls: 0 for no effect and ±100 for the full control effect)
Procedure, shortened: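 Beta-lactamase activity in VDR-bla cells is measured by FRET substrate fluorescence (2 h, room temperature) after cells spend 16 h at 37C with test compound and 3 nM final 1alpha,25-dihydroxyvitamin D3.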

[18] = biological target: Peroxisome proliferator-activated receptor delta (Homo sapiens) (UniProt Q03181); assay: qHTS assay to identify small molecule antagonists of the peroxisome proliferator-activated receptor delta (PPARd) signaling pathway (AID 743215; active = well fitted inhibition curve with a large enough effect in the signal ratio in the repeat runs, not every such curve was filed as active; the % refers to the signal ratio)
Procedure, shortened: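 Antagonist-mode beta-lactamase reporter screen: HEK293H cells with UAS-bla under PPARd control, stimulated by 300 nM L165041 (final) alongside test compound for 17 h at 37 C, then FRET fluorescence after 2 h substrate incubation.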

[19] = biological target: Bile acid receptor (Homo sapiens) (UniProt Q96RI1); assay: qHTS assay to identify small molecule antagonists of the farnesoid-X-receptor (FXR) signaling pathway (AID 743217; active = well fitted inhibition curve with a large enough effect in the signal ratio in the repeat runs, not every such curve was filed as active; the % refers to the signal ratio; note: % is set by controls: 0 for no effect and ±100 for the full control effect)
Procedure, shortened: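 Beta-lactamase reporter under UAS control in HEK 293T cells; compound exposure 16 h at 37 °C in the presence of chenodeoxycholic acid (50 uM final); signal from B/G FRET substrate after 2 h at room temperature.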

Cc1cc(=O)c2c(O)c3c(O)cc(=O)c4c3c3c(cc(O)c1c23)C(C)(C)C=4O
inactive: Potency [5] | Potency [6] | viability change, negative = cytotoxic [9] 5.76% [at 15.8 µM] | activation [10] -0.228% [at 15.8 µM]
active: Potency [1] 0.291 µM | Potency [2] 1.84 µM | Potency [3] 1.84 µM | Potency [4] 0.731 µM | Potency [7] 1.64 µM | Potency [8] 0.82 µM

C/C=C(/C(=C/C)c1ccc(O)cc1)c1ccc(O)cc1
inactive: Potency [11] | Potency [12] | Potency [13] | Potency [4] | Potency [14] | Potency [5] | Potency [6] | Potency [15] | Potency [10]

OC(CCN1CCCC1)(c1ccccc1)C1CCCCC1 (stereo not drawn)
inactive: Potency [1] | Potency [16] | Potency [2] | Potency [3] | Potency [13] | Potency [17] | Potency [4] | Potency [14] | Potency [5] | Potency [6] | Potency [7] | Potency [8] | Potency [9]

O=C1Cc2cc(Cl)ccc2N1
inactive: Potency [1] | Potency [11] | Potency [16] | Potency [18] | Potency [2] | Potency [3] | Potency [13] | Potency [17] | Potency [4] | Potency [14] | Potency [5] | Potency [6] | Potency [7] | Potency [8] | Potency [10]

CCOC(=O)C1=C(C)NC(C)=C(C(=O)OC)C1c1cccc(Cl)c1Cl (stereo not drawn)
inactive: Potency [1] | Potency [16] | Potency [18] | Potency [19] | Potency [2] | Potency [3] | Potency [5] | Potency [6] | Potency [15] | Potency [8] | Potency [10]

c1csc(SSc2cccs2)c1
active: Potency [8] 24.3 µM
inactive: Potency [16] | Potency [18] | Potency [2] | Potency [17] | Potency [4] | Potency [14] | Potency [5] | Potency [6] | Potency [15] | Potency [9]

O=C(OCC(O)CO)c1ccccc1Nc1ccnc2cc(Cl)ccc12 (stereo not drawn)
active: Potency [1] 33.5 µM | Potency [16] 26.6 µM
inactive: Potency [14] | Potency [5] | Potency [6] | Potency [15] | Potency [10]

CCC(C)COC(=O)CC(C)C (stereo not drawn)
active: Potency [2] 24.5 µM
inactive: Potency [16] | Potency [18] | Potency [13] | Potency [17] | Potency [4] | Potency [5] | Potency [6] | Potency [15] | Potency [7] | Potency [10]

CC=C(Cl)Cl
inactive: Potency [1] | Potency [11] | Potency [16] | Potency [18] | Potency [2] | Potency [3] | Potency [13] | Potency [17] | Potency [4] | Potency [14] | Potency [5] | Potency [6] | Potency [7] | Potency [8] | Potency [9] | Potency [10]

O=C1c2ccccc2C(=O)c2c(O)c(O)cc(O)c21
inactive: Potency [1] | Potency [11] | Potency [16] | Potency [18] | Potency [19] | Potency [2] | Potency [12] | Potency [3] | Potency [13] | Potency [17] | Potency [4] | Potency [14] | Potency [5] | Potency [6] | Potency [15] | Potency [8] | Potency [9] | Potency [10]

CC(=O)Oc1ccc([N+](=O)[O-])cc1CCl
inactive: Potency [1] | Potency [11] | Potency [16] | Potency [18] | Potency [19] | Potency [12] | Potency [3] | Potency [4] | Potency [14] | Potency [5] | Potency [6] | Potency [15] | Potency [8] | Potency [9] | Potency [10]

Cc1ccccc1S
inactive: Potency [1] | Potency [11] | Potency [16] | Potency [18] | Potency [19] | Potency [2] | Potency [12] | Potency [3] | Potency [13] | Potency [17] | Potency [4] | Potency [14] | Potency [5] | Potency [6] | Potency [7] | Potency [8] | Potency [9] | Potency [10]

CC(C)COCC(CN(Cc1ccccc1)c1ccccc1)N1CCCC1 (stereo not drawn)
inactive: Potency [18] | Potency [12] | Potency [5] | Potency [6] | Potency [15]
active: Potency [1] 21.1 µM | Potency [2] 33.5 µM | Potency [8] 23.7 µM

CCOC(=O)/C=C/C(=O)OCC
inactive: Potency [1] | Potency [11] | Potency [16] | Potency [18] | Potency [2] | Potency [3] | Potency [17] | Potency [4] | Potency [14] | Potency [5] | Potency [6] | Potency [7] | Potency [9] | Potency [10]

C/C=C\C/C=C/CCCCCCCCOC(C)=O
inactive: Potency [1] | Potency [11] | Potency [16] | Potency [12] | Potency [3] | Potency [5] | Potency [6] | Potency [15] | Potency [8] | Potency [9]

CC(=O)c1ccc([N+](=O)[O-])cc1
inactive: Potency [1] | Potency [11] | Potency [16] | Potency [18] | Potency [2] | Potency [3] | Potency [17] | Potency [4] | Potency [14] | Potency [5] | Potency [6] | Potency [7] | Potency [9] | Potency [10]

CCCCC(CC)COP(=O)(O)O (stereo not drawn)
inactive: Potency [1] | Potency [16] | Potency [2] | Potency [12] | Potency [4] | Potency [14] | Potency [5] | Potency [6] | Potency [7] | Potency [8]
active: Potency [10] 39.6 µM

CCOC(=O)c1ccccc1C(=C1C=C(Br)C(=O)C(Br)=C1)c1cc(Br)c(O)c(Br)c1
inactive: Potency [1] | Potency [16] | Potency [13] | Potency [4] | Potency [14] | Potency [5] | Potency [6] | Potency [9]
active: Potency [7] 51.3 µM | Potency [8] 22.9 µM

CCC1NC(=O)c2cc(S(N)(=O)=O)c(Cl)cc2N1 (stereo not drawn)
inactive: Potency [1] | Potency [11] | Potency [16] | Potency [2] | Potency [13] | Potency [17] | Potency [4] | Potency [14] | Potency [5] | Potency [6] | Potency [7] | Potency [8] | Potency [10]

O=C(O)CCc1nc(-c2ccccc2)c(-c2ccccc2)o1
inactive: Potency [1] | Potency [16] | Potency [18] | Potency [2] | Potency [3] | Potency [13] | Potency [4] | Potency [14] | Potency [5] | Potency [6] | Potency [7] | Potency [8] | Potency [9] | Potency [10]
